Data on 30 compounds can be found in PubChem BioAssay (NCATS).

Holding throughout (assay): Confirmatory Screen for Target Class Profiling of Small Molecule Inhibitors of Methyltransferases (AID 1745852); as to activity change, negative = inhibition: % is scaled to controls: 0 for no effect and ±100 for the full control effect
The target in assay [1] is Catechol O-methyltransferase (Homo sapiens) (UniProt P21964). To be noted: MTase-Glo luminescence, SAH detection, recombinant enzyme; measured here: COMT max response; stronger effect = lower value.
The target in assay [2] is Guanidinoacetate N-methyltransferase (Homo sapiens) (UniProt Q14353). To be noted: MTase-Glo luminescence, SAH detection, recombinant enzyme; activity change, negative = inhibition: at 57.3 µM (top of the series) unless noted; series mostly up to 57.3 µM.
For assay [3], the target named is Nicotinamide N-methyltransferase (Homo sapiens) (UniProt P40261). As to conditions: MTase-Glo luminescence, SAH detection, recombinant enzyme; measured here: NNMT max response; stronger effect = lower value.
Assay [4] has as its target Phenylethanolamine N-methyltransferase (Homo sapiens) (UniProt P11086). As to conditions: MTase-Glo luminescence, SAH detection, recombinant enzyme; measured here: PNMT max response; stronger effect = lower value.

Activity calls are given as the source filed them. Calls follow the shape of the full dose curve.
Potency is read from the fitted curve at half-maximal effect.

Phenylethanolamine N-methyltransferase (Homo sapiens), sequence (P11086 whole entry, looked up): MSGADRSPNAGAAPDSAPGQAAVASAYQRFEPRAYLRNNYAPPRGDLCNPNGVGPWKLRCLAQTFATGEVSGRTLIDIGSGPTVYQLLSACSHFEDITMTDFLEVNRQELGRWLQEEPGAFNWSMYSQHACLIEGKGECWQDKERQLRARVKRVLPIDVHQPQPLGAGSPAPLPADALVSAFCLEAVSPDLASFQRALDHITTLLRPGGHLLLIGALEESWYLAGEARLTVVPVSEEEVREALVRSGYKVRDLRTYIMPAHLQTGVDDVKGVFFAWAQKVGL
Nicotinamide N-methyltransferase (Homo sapiens), sequence (P40261 whole entry, looked up): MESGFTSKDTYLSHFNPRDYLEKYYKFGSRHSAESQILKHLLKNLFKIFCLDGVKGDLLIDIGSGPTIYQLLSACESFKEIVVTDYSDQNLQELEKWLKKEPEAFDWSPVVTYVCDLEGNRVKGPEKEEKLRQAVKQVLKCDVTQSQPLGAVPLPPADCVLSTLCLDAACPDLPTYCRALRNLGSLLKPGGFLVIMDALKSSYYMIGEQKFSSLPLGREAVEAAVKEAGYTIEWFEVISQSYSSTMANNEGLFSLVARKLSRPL
Catechol O-methyltransferase (Homo sapiens), sequence (P21964 whole entry, looked up): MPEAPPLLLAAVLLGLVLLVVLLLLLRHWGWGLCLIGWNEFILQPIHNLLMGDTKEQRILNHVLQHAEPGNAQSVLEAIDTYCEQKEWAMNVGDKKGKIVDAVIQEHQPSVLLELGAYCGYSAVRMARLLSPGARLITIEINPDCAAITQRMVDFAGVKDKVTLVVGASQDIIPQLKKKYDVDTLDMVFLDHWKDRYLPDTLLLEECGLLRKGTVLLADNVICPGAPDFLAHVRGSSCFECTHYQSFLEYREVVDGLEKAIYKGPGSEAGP

Take `c1cc(NC2CCNCC2)nc(-c2cnc3ccccn23)c1`: the activity in assay [1] is -7.29%; in assay [3] it was -8.81%; in assay [4], -8.43%. Further, in assay [2], the activity change, negative = inhibition was -7.64%.
Take `O=C1Cc2c([nH]c3ccc(Br)cc23)-c2ncccc2N1`: the activity in assay [1] was -8.4%; in assay [3], -15.4%; in assay [4], -7.69%. The activity change, negative = inhibition in assay [2] is -5.35%.
For `C=C1C(=O)O[C@@H]2/C=C(\CO)CC/C=C(/C=O)C[C@H](O)[C@@H]12`, the activity in assay [1] was -86.9%; in assay [3], 4.28%; in assay [4], 0.589%. Moreover, in assay [2], the activity change, negative = inhibition is -3.06%.
Take `O=S1(=O)CCN(Cc2cc(NCC3CCOCC3)c3[nH]c(-c4ccccc4)cc3c2)CC1`: the activity was -4.1% in assay [1], -6.86% in assay [3] and -4.93% in assay [4]. Moreover, the activity change, negative = inhibition in assay [2] was -1.81%.
On to `CCN(CC)CCCCCCNc1cc(OC)cc2c(C)ccnc12`, for which the activity was -3.27% in assay [1], 0.614% in assay [3] and 2.1% in assay [4]. Further, the activity change, negative = inhibition in assay [2] is -0.864%.
For `CC1(C)CC[C@]2(C(=O)O[C@@H]3O[C@H](CO)[C@@H](O)[C@H](O)[C@H]3O)CC[C@]3(C)C(=CCC4[C@@]5(C)CC[C@H](O[C@@H]6O[C@H](C(=O)O)[C@H](O)[C@H](O)[C@H]6O)C(C)(C)C5CC[C@]43C)[C@@H]2C1` (stereo not given in full), the activity in assay [1] is -55%; in assay [3], -9.04%; in assay [4], -2.05%. Further, the activity change, negative = inhibition in assay [2] was -1.02% [at 19.1 µM].
Take `CC1(CO)CC(O)[C@]2(C(=O)O)CCC34CC3(C=CC3[C@]5(C)C(CC[C@]34C)C(C)(CO)[C@@H](O)[C@H](O)[C@@H]5O)C2C1` (stereo not given in full): the activity is -56.5% in assay [1], -2.18% in assay [3] and -2.96% in assay [4]. Besides, the activity change, negative = inhibition in assay [2] was -5.29% [at 29.8 µM].
Taken in the same sequence, the figures for `CCCCNc1ncc(C(=O)NCc2ccc(-n3ccnc3)cc2)c(NC2CCC(O)CC2)n1` (stereo not given) were -11.6%, -47.3%, -34.7% and -6.08%.
For the compound `O=S(=O)(Nc1cc(Cl)c(Oc2cnc3ccccc3c2)c(Cl)c1)c1ccc(Cl)cc1Cl`, the activity in assay [1] is -8.48%; in assay [3], -47.5%; in assay [4], -24%. Moreover, in assay [2], the Potency was 34.1 µM (active).
With `O=C(c1ccc(Cl)cc1)N1CCN(c2ccnc3cc(Cl)ccc23)CC1`, the activity is -6.44% in assay [1], -41.3% in assay [3] and -10.9% in assay [4]. In addition, in assay [2], the activity change, negative = inhibition was -4.09%.
`Cc1[nH]c(/C=C2\C(=O)Nc3ccc(S(=O)(=O)N(C)c4cccc(Cl)c4)cc32)c(C)c1C(=O)N1CCN(C)CC1`: the figures for the activity in assay [1], in assay [3] and in assay [4] were -10.8%, -49.1% and -9.35%, respectively. For the same compound, in assay [2], the activity change, negative = inhibition is -2.8%.
Turning to `CCC(=C(c1ccc(OCCN2CCCC2)cc1)c1ccc(OCCN2CCCC2)cc1)c1ccccc1`, the activity in assay [1] was -7.7%; in assay [3] it was -3.61%; in assay [4] it was -4.76%. Besides, the activity change, negative = inhibition in assay [2] was -5.33% [at 12.7 µM].
Take `O=C([C@@H]1CCCN(c2ccc3[nH]c(C4(n5cc(Cl)cn5)CC4)nc3n2)C1)N1CCCC1`: the values for the activity in assay [1], in assay [3] and in assay [4] were -0.433%, 0.992% and 0.881%, respectively. Besides, the activity change, negative = inhibition in assay [2] stood at 0%.
With `C[C@H](Nc1cc2c(-c3ccc4c(c3)OCO4)noc2cn1)c1ccccc1`, the activity in assay [1] is -8.55%; in assay [3], -7.23%; in assay [4] it was -13.9%. Also, the activity change, negative = inhibition in assay [2] was -10.4%.
As for `CN(C)[C@@H]1CCc2[nH]c3ccc(NC(=O)c4ccc(F)cc4)cc3c2C1`, the values for the activity in assay [1], in assay [3] and in assay [4] were 0.841%, 0.33% and -1.89%, respectively. In assay [2], the activity change, negative = inhibition was determined as 0%.
For `COc1cc2c(cc1OC)CN(C(=O)/C=C/c1c(-c3ccccc3)n(C)c3ncccc13)CC2`, the activity in assay [1] was -6.33%; in assay [3], -30.5%; in assay [4] it was -5.99%. For the same compound, in assay [2], the activity change, negative = inhibition is -4.03%.
In the case of `Fc1ccc2c(CCNCc3cccc(OCC(F)(F)C(F)F)c3)c[nH]c2c1`, the activity was -0.052% in assay [1], -8.62% in assay [3] and -13.2% in assay [4]. The activity change, negative = inhibition in assay [2] is 0.441%.
In the case of `C=C1C(OC2OC(CO)C(O)C(O)C2O)CC2C(C)(C)C(O)CCC2(C)C1CC/C(C)=C\COC(=O)CC(=O)O` (stereo not given), the activity in assay [1] is -58.5%; in assay [3] it was 0%; in assay [4], 2.99%. Also, the activity change, negative = inhibition in assay [2] stood at 0% [at 19.1 µM].
On to `CCC(=O)N1CCOc2c(cc(-c3ccc(OC)c(OC)c3)cc2OC[C@H]2CCCN(C)C2)C1`, for which the results for the activity in assay [1], in assay [3] and in assay [4] were -13.1%, -10.5% and -9.1%, respectively. Moreover, in assay [2], the activity change, negative = inhibition was -8.77%.
Consider `CCN(CC)C(=O)c1ccc(Nc2nc(OCC3CCCCC3)c3[nH]cnc3n2)cc1`, for which the activity in assay [1] is -18.1%; in assay [3], -75.3%; in assay [4], -18.4%. In addition, in assay [2], the Potency was 30.4 µM (active).
For `COC1C=C(C)C(O)(CO)C2(C)CCCC(C)(C)C12` (stereo not given), the activity in assay [1] was -68.4%; in assay [3] it was -3.75%; in assay [4] it was -2.37%. Besides, the activity change, negative = inhibition in assay [2] is -5.83%.
As to `C/C(=N\N=C(N)N)c1cc(NC(=O)CCCCCCCCC(=O)Nc2cc(/C(C)=N/N=C(N)N)cc(/C(C)=N/N=C(N)N)c2)cc(/C(C)=N/N=C(N)N)c1`, the results for the activity in assay [1], in assay [3] and in assay [4] were -85.9%, -74.6% and -75.4%, respectively. In assay [2], the Potency was 27.1 µM (active).
Take `C/C=C(/C)C(=O)O[C@H]1C=C(CO)C(=O)[C@H](OC(=O)/C(C)=C/CO)[C@H]1C(C)C`: the activity was -55.6% in assay [1], -3.04% in assay [3] and -1.6% in assay [4]. The activity change, negative = inhibition in assay [2] is -5.13%.
As to `O=C1NC(=O)C(c2cnc3ccccn23)=C1c1cn2c3c(cc(F)cc13)CN(C(=O)N1CCCCC1)CC2`, the activity in assay [1] was -28.3%; in assay [3], -51.2%; in assay [4] it was -20.8%. In addition, the activity change, negative = inhibition in assay [2] is -13.3%.
As to `CC12CCC3C1C(c1c(cc(O)c(C(=O)c4ccccc4)c1O)O2)C3(C)C` (stereo not given), the activity was -35.5% in assay [1], -25.6% in assay [3] and -30.9% in assay [4]. Besides, the Potency in assay [2] is 21.1 µM (active).
`COc1ccccc1OCCNCC(O)CCOc1cccc2[nH]c3ccccc3c12` (stereo not given): the activity in assay [1] was -5.33%; in assay [3], -4.12%; in assay [4], -93.1%. Also, the activity change, negative = inhibition in assay [2] turned out to be 2.56%.
On to `NCC(CNc1nc(Nc2cccc(NC(=O)N3CCCC3)c2)ncc1I)C(=O)c1cccs1` (stereo not given), for which the figures for the activity in assay [1], in assay [3] and in assay [4] were -3.81%, -36.6% and -13.7%, respectively. Moreover, the activity change, negative = inhibition in assay [2] was determined as 0%.
For the compound `Cc1cc(N2CCOCC2)ccc1Nc1nc(NC2CCCCC2)c2[nH]cnc2n1`, the activity in assay [1] is -13.2%; in assay [3], -20.9%; in assay [4] it was -9.51%. Moreover, the activity change, negative = inhibition in assay [2] is -8.72%.
Take `c1cc(NCCc2c[nH]c3ccccc23)cc(Nc2ccncc2)c1`: the values for the activity in assay [1], in assay [3] and in assay [4] were -7.79%, -26% and -13.2%, respectively. In assay [2], the Potency was 48.2 µM (active).
Regarding `COC(C)(C)CCn1nc(Nc2c(C)cccc2C)c2cnc(Nc3ccc(OCCN4CCCC4)c(F)c3)nc21`, the values for the activity in assay [1], in assay [3] and in assay [4] were -6.73%, -23.2% and -4.06%, respectively. In assay [2], the activity change, negative = inhibition worked out at 0%.
